In PubChem BioAssay:
Unmarked numbers belong to inactive results. How the calls were made is not given here.

Molecular target: Pantothenate synthetase (Mycobacterium tuberculosis (strain ATCC 25618 / H37Rv)) (UniProt P9WIL5)
Assay: Recombinant Mtb pantothenate synthetase (PanC) inhibitors, coupled enzyme, confirmatory (AID 375);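 further: 0% = full reaction with vehicle and 100% = no enzyme background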
Details: coupled enzyme assay; at 10 µM, stronger effect = higher value

Pantothenate synthetase (Mycobacterium tuberculosis (strain ATCC 25618 / H37Rv)), sequence (P9WIL5 whole entry, looked up): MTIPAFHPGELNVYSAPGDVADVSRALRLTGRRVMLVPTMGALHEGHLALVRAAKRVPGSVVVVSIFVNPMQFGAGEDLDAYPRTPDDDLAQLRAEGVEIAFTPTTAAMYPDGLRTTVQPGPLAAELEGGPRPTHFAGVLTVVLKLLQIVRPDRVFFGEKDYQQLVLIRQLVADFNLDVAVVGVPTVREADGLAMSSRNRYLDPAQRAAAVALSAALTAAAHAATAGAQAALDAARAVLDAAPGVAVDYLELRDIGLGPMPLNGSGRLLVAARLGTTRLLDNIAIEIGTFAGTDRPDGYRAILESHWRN

| SMILES | inhibition [%] |
| --- | --- |
| Cc1ccc(-n2nc(-c3cccs3)cc2C(=O)NCC2CCCO2)c(C)c1 (stereo not given) | 0 |
| Cn1c(=N)c(S(=O)(=O)c2ccccc2)cc2c(=O)n3ccccc3nc21 | 2 |
| CCOc1ccc(C(=O)Nc2ccc(N3CCN(C)CC3)cc2)cc1Br | 0 |
| Cn1c(=O)c2c(nc(-n3ccnc3)n2C)n(C)c1=O | 0 |
| O=C(Nc1cccc(-c2nnc(-c3ccccc3)o2)c1)C1CCCCC1 | 0 |
| CCOCCCNC(=O)C1CC(=O)N(C2CCCC2)C1 (stereo not given) | 2 |
| CCOC(=O)C1CCN(C(c2cc3cc(C)cc(C)c3[nH]c2=O)c2nnnn2C2CCCCC2)CC1 (stereo not given) | 0 |
| Cn1cnnc1Sc1nc2c(c(=O)n(C)c(=O)n2C)n1Cc1ccccc1Cl | 0 |
| Cn1c(=O)c2c(nc(SCCOc3ccc4ccc(=O)oc4c3)n2C)n(C)c1=O | 0 |
| Nc1c(C(=O)NCc2ccco2)nnn1Cc1ccccc1 | 2 |
| Cc1ccc(-n2nnnc2SCC(=O)N2CCN(C(=O)c3ccco3)CC2)c(C)c1 | 0 |
| Cn1cnnc1SCC(=O)NCc1cccc(C(F)(F)F)c1 | 0 |
| CC(=O)Nc1nc(-c2ccccc2)nc(C)c1C(C)=O | 1 |
| CCc1ccccc1NC(=O)CSc1ncn[nH]1 | 0 |
| CCNCC(O)COCC(O)CNCC (stereo not given) | 0 |
| COc1ccccc1-c1nnc(NC(=O)c2ccc(S(=O)(=O)N(C)Cc3ccccc3)cc2)o1 | 0 |
| c1ccc(CC2CCN(Cc3nc(-c4ccccc4)no3)CC2)cc1 | 3 |
| CC(C)c1nccn1S(=O)(=O)c1cc(Cl)ccc1Cl | 0 |
| Cc1csc2ncc(C(=O)Nc3ccccc3Cl)c(=O)n12 | 3 |
| Cc1ccc(-c2noc(CN3CCN(c4ccccc4F)CC3)n2)cc1 | 0 |

| SMILES | inhibition [%] |
| --- | --- |
| CCN(CC)CCNC(=O)c1cc(S(C)(=O)=O)ccc1OC | 0 |
| COc1cc(CC(=O)Nc2ncc(C)s2)cc(OC)c1OC | 0 |
| COc1ccc(-c2nnn(CCc3nn[nH]n3)n2)cc1OC | 0 |
| CN1CCN(C(=O)c2ccc3c(=O)n(CCc4ccccc4)c(=S)[nH]c3c2)CC1 | 0 |
| CCOC(=O)CSc1nnc(-c2ccc(S(=O)(=O)N3CCOCC3)cc2)n1-c1ccccc1 | 3 |
| CCOC(=O)N1CCN(C(=O)CN(c2ccc(C)cc2)S(=O)(=O)c2c(C)noc2C)CC1 | 0 |
| Cc1cc(=O)[nH]c(S/C=C/c2ccccc2)n1 | 0 |
| NC(=O)N1c2ccccc2C=Cc2ccccc21 | 0 |
| CC(=O)Nc1ccc(S(=O)(=O)CCC#N)cc1 | 5 |
| CCCC(=O)Nc1nnc(CC(=O)N2CCCC2)s1 | 0 |
| O=C(OCC#CCSc1nnc(-c2ccncc2)o1)c1cccs1 | 0 |
| CCOC(=O)c1[nH]nc(-c2c(O)cc(C)cc2O)c1-c1csc(C)n1 | 0 |
| CC1CC(NC(=O)c2cnc3n(c2=O)CCS3)CC(C)(C)C1 (stereo not given) | 5 |
| CCOc1ccc2[nH]cc(C(=O)N3CCN(CC)CC3)c(=O)c2c1 | 0 |
| CS(=O)(=O)NCc1ccc(C(=O)NCc2ccccc2)cc1 | 4 |
| CCOCCCn1c(=NC(C)=O)c(C(=O)OCC)cc2c(=O)n3ccccc3nc21 | 0 |
| CCn1cc(C(=O)NCCCOC)c(=O)c2cc(S(=O)(=O)N(C)C3CCCCC3)ccc21 | 2 |
| CCOc1ccc(CNC(=O)C2CCCN(S(C)(=O)=O)C2)cc1OC (stereo not given) | 0 |
| CCOc1ccc(-n2cc(C(=O)Nc3cccc(C)n3)c3cc(OC)c(OC)cc3c2=O)cc1 | 1 |
| Cc1ccc(N2CC(C(=O)Nc3nnc(C)s3)CC2=O)cc1 (stereo not given) | 6 |
